Reference: PubChem BioAssay (Tox21)
“And” between values parts separate entries of the source, which are not always exact repeats. Equal values may be shown once. Some compounds were tested as several samples or in several runs, with calls that do not always agree. The source made the active and inactive calls. Unless noted, calls follow the shape of the dose curve; as a rule, active = well fitted curve in the direction sought with a large enough effect in the repeat runs; inconclusive = weak or mixed curves; inactive = no such curve, though single readings can be large; an effect the other way counts as inactive or inconclusive.

Experiments:
[1] = qHTS assay to identify small molecule antagonists of the thyroid receptor (TR) signaling pathway (AID 743065); conditions: GH3.TRE-Luc, T3-stimulated luciferase inhibition, 23.5 h; series mostly up to 70.3 µM; also: potency is read from the fitted curve at half-maximal effect; nearly all actives have a fitted effect of over 55% in size
Method in brief: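 Antagonism measured as loss of luciferase signal in GH3 cells stably carrying a TRE-luciferase reporter, co-treated with compound and T3 (1 nM final) for 23.5 h at 37 C. Viability was read in the same well by CellTiter-Fluor.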

[2] = qHTS assay to identify small molecule antagonists of the estrogen receptor alpha (ER-alpha) signaling pathway - cell viability counter screen (AID 743074; calls by dose curve;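 also: HEK293 cells carrying ER-alpha-UAS-bla reporter stimulated with 17beta-estradiol; nearly all actives have a fitted effect of over 45% in size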; also: potency is read from the fitted curve at half-maximal effect); conditions: ERalpha-bla HEK293 viability, CellTiter-Glo luminescence, 18 h; series mostly up to 69.4 µM
[3] = target: Estrogen receptor (Homo sapiens) (UniProt P03372); test: qHTS assay to identify small molecule agonists of the estrogen receptor alpha (ER-alpha) signaling pathway (AID 743075; calls by dose curve;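 also: HEK293 GripTite cells with ER-alpha and UAS-driven beta-lactamase reporter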; also: potency is read from the fitted curve at half-maximal effect); conditions: HEK293 ER-alpha-UAS-bla, beta-lactamase FRET ratio, 18 h; series mostly up to 70.1 µM
Estrogen receptor (Homo sapiens), sequence (P03372 whole entry, looked up): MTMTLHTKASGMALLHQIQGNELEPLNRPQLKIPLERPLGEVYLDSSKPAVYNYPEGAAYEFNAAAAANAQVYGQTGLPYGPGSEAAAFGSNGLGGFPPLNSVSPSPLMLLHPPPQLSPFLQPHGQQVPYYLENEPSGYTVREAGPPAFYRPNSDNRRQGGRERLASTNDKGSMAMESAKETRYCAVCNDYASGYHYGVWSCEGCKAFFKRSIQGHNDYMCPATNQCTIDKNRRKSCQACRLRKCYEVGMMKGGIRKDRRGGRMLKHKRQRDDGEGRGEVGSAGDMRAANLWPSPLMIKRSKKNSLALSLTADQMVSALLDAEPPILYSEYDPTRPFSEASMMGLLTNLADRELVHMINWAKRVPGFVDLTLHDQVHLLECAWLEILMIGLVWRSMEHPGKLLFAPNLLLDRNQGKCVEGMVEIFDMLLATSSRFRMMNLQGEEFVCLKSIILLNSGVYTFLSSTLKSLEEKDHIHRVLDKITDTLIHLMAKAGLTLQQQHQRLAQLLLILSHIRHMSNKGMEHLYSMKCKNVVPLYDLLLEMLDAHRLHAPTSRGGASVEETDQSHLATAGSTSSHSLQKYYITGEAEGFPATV

[4] = qHTS assay to identify small molecule antagonists of the estrogen receptor alpha (ER-alpha) signaling pathway using the BG1 cell line (AID 743080; calls by dose curve;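 also: BG1 cells stimulated with 17beta-estradiol alongside compound; nearly all actives have a fitted effect of over 25% in size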; also: potency is read from the fitted curve at half-maximal effect); conditions: BG1Luc4E2 ERE-luciferase antagonist mode, luminescence; series mostly up to 70.3 µM
Method in brief: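 Endogenous full-length ER-alpha in BG1-Luc-4E2 cells drives a stably integrated 4×ERE luciferase gene; compounds were tested against 17beta-estradiol over 21.5 h, with luminescence and multiplexed viability fluorescence recorded.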

[5] = qHTS assay to identify small molecule antagonists of the estrogen receptor alpha (ER-alpha) signaling pathway using the BG1 cell line - cell viability counter screen (AID 743081); conditions: BG1Luc4E2 viability, CellTiter-Fluor, 22 h; series mostly up to 70.3 µM;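 also: compound given together with 17beta-estradiol as the ER stimulus; nearly all actives have a fitted effect of over 45% in size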; also: potency is read from the fitted curve at half-maximal effect
Aromatase (Homo sapiens) = Aromatase (Homo sapiens) (UniProt P11511); test: qHTS assay to identify aromatase inhibitors (AID 743083); conditions: MCF-7 aro ERE, testosterone-driven ERE luciferase, 24 h; series mostly up to 70.3 µM; also: nearly all actives have a fitted effect of over 55% in size; also: potency is read from the fitted curve at half-maximal effect
Aromatase (Homo sapiens), sequence (P11511 whole entry, looked up): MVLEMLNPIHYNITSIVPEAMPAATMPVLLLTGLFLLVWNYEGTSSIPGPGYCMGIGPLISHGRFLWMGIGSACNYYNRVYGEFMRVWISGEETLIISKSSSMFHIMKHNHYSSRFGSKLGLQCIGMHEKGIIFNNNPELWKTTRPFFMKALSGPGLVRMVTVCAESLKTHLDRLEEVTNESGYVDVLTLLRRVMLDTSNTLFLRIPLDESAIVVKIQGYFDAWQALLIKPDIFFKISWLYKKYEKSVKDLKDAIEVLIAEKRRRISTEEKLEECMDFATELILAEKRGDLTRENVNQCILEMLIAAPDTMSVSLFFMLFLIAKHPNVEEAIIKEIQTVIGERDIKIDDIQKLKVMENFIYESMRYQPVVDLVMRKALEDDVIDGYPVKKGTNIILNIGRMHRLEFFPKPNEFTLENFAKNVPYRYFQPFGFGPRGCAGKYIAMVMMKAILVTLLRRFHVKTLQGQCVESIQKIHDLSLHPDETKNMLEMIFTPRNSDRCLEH

[6] = target: Aryl hydrocarbon receptor (Homo sapiens) (UniProt P35869); test: qHTS assay to identify small molecule that activate the aryl hydrocarbon receptor (AhR) signaling pathway (AID 743085); conditions: HepG2 AhR-luc (HG2L7.5c1), luciferase, 24 h; series mostly up to 70.3 µM; also: nearly all actives have a fitted effect of over 15% in size; also: potency is read from the fitted curve at half-maximal effect;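 as to activation: HG2L7.5c1 human HepG2 liver cells with stably integrated DRE-driven firefly reporter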
Aryl hydrocarbon receptor (Homo sapiens), sequence (P35869 whole entry, looked up): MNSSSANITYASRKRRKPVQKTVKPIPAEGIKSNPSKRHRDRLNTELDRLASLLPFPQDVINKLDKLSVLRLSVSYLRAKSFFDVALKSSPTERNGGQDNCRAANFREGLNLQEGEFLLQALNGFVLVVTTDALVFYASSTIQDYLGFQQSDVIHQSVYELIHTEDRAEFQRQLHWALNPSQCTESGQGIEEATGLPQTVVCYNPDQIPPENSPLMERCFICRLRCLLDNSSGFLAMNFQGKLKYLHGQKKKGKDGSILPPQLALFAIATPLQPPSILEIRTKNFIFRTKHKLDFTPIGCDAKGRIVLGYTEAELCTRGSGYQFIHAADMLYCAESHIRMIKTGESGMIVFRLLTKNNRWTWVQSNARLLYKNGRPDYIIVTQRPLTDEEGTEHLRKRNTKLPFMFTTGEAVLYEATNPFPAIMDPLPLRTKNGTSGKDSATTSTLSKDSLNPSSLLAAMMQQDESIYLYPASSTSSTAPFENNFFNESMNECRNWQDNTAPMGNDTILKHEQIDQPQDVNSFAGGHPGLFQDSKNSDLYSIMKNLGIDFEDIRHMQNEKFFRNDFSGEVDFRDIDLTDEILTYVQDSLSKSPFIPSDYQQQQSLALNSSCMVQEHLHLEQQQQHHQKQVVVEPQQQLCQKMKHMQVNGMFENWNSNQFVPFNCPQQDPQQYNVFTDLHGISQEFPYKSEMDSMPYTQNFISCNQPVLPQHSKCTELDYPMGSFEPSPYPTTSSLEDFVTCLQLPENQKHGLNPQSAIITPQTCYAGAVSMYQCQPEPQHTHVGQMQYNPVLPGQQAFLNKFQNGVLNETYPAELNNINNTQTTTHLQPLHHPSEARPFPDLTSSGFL
Method in brief: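 Stably transfected human liver carcinoma cells (HG2L7.5c1; 20 DRE-firefly luciferase) were incubated 5 h, dosed, and kept 24 h at 37C. Agonism was scored from increased luciferase luminescence.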

[7] = qHTS assay to identify small molecule antagonists of the peroxisome proliferator-activated receptor gamma (PPARg) signaling pathway - cell viability counter screen (AID 743194); conditions: PPARg-bla HEK293H viability, CellTiter-Glo luminescence, 17 h; Potency: co-treated with 50 nM rosiglitazone unless noted; series mostly up to 62.6 µM; also: nearly all actives have a fitted effect of over 55% in size; also: potency is read from the fitted curve at half-maximal effect
Method in brief: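 Viability was measured as CellTiter-Glo luminescence in GeneBLAzer PPARg UAS-bla HEK293H cells. These cells had been exposed 17 h at 37 C to compounds together with rosiglitazone at 50 nM final, with the beta-lactamase readout taken in the same wells.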

[8] = qHTS assay for small molecule agonists of the antioxidant response element (ARE) signaling pathway (AID 743202; active = well fitted activation curve with a large enough effect in the signal ratio in the repeat runs, not every such curve was filed as active; inconclusive = weak or mixed curves, or effect the other way; inactive = no such curve, though single readings can be large or run the other way; the % refers to the signal ratio; also: potency is read from the fitted curve at half-maximal effect); conditions: HepG2 ARE-bla reporter, beta-lactamase FRET, 16 h; series mostly up to 73.3 µM
Method in brief: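 After 16 hours of compound treatment at 37 C, HepG2 cells with a stably integrated ARE-driven beta-lactamase reporter were loaded 2 hours at room temperature with LiveBLAzer B/G FRET substrate and fluorescence intensity measured.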

[9] = qHTS assay for small molecule agonists of the antioxidant response element (ARE) signaling pathway - cell viability counter screen (AID 743203; calls by dose curve; also: nearly all actives have a fitted effect of over 55% in size; also: potency is read from the fitted curve at half-maximal effect); conditions: ARE-bla HepG2 viability, CellTiter-Glo luminescence, 16 h; series mostly up to 73.3 µM
Method in brief: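 Viability counter screen: stably transfected ARE-bla HepG2 line, 16 hrs compound exposure at 37C/5% CO2, ATP-based CellTiter-Glo luminescence measured in the reporter wells.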

[10] = qHTS assay for small molecule activators of the heat shock response signaling pathway - cell viability counter screen (AID 743209); conditions: HSE-bla HeLa viability, CellTiter-Glo luminescence, 5 h; series mostly up to 62.6 µM; also: nearly all actives have a fitted effect of over 50% in size; also: potency is read from the fitted curve at half-maximal effect
Method in brief: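 Viability of HSE-bla HeLa cells is measured with CellTiter-Glo in the wells already used for the reporter read. Compound exposure lasts 5 h at 37 C, and luminescence is read after 30 min at room temperature.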

[11] = qHTS assay to identify small molecule agonists of the peroxisome proliferator-activated receptor delta (PPARd) signaling pathway - cell viability counter screen (AID 743211); conditions: PPARd-bla HEK293H viability, CellTiter-Glo luminescence, 17 h; series mostly up to 62.6 µM; also: nearly all actives have a fitted effect of over 55% in size; also: potency is read from the fitted curve at half-maximal effect
Method in brief: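 In the same wells used for beta-lactamase reporter measurement, cytotoxicity is scored by CellTiter-Glo. HEK293H PPARd-bla cells receive compound for 17 h at 37C following a 5 h settling period.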

[12] = test system: thyroid hormone receptor (rat, GH3 cells); test: qHTS assay to identify small molecule agonists of the thyroid receptor (TR) signaling pathway (AID 743066; calls by dose curve); conditions: GH3.TRE-Luc cells, TR agonist luciferase, 24 h; series mostly up to 83.9 µM
[13] = target: Estrogen receptor (Homo sapiens) (UniProt P03372); test: qHTS assay to identify small molecule agonists of the estrogen receptor alpha (ER-alpha) signaling pathway using the BG1 cell line (AID 743079); conditions: BG1Luc4E2 cells, ERE-luciferase agonist, 22 h; series mostly up to 70.3 µM; also: nearly all actives have a fitted effect of over 20% in size; also: potency is read from the fitted curve at half-maximal effect
[14] = qHTS assay to identify aromatase inhibitors - cell viability counter screen (AID 743084); conditions: MCF-7 aro ERE viability, CellTiter-Fluor, 24 h; series mostly up to 70.3 µM; also: potency is read from the fitted curve at half-maximal effect
[15] = qHTS assay to identify small molecule that activate the aryl hydrocarbon receptor (AhR) signaling pathway - cell viability counter screen (AID 743086); conditions: HepG2-AhR-luc viability, CellTiter-Fluor, 24 h; series mostly up to 70.3 µM; also: nearly all actives have a fitted effect of over 45% in size; also: potency is read from the fitted curve at half-maximal effect
Method in brief: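 Cytotoxicity counter screen: CellTiter-Fluor signal (30 min, 37 C) in 4000 HepG2 cells/well carrying the DRE-luciferase reporter, following 24 h compound exposure at 37 C.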

[16] = target: Estrogen receptor (Homo sapiens) (UniProt P03372); test: qHTS assay to identify small molecule antagonists of the estrogen receptor alpha (ER-alpha) signaling pathway (AID 743069; active = well fitted curve in the direction sought with a large enough effect in the signal ratio in the repeat runs, not every such curve was filed as active; inconclusive = weak or mixed curves, or effect the other way; inactive = no such curve, though single readings can be large or run the other way; the % refers to the signal ratio; also: potency is read from the fitted curve at half-maximal effect); conditions: HEK293 ER-alpha-UAS-bla, beta-lactamase ratio, antagonist mode; series mostly up to 69.4 µM
Method in brief: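 Antagonist mode: compounds in DMSO were co-added with 17beta-estradiol to ER-alpha-bla HEK293 cells (2% charcoal-stripped serum) and left 18 h at 37C. Reporter inhibition was measured as FRET fluorescence after 2 h LiveBLAzer substrate at room temperature.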

[17] = target: Peroxisome proliferator-activated receptor gamma (Homo sapiens) (UniProt P37231); test: qHTS assay to identify small molecule agonists of the peroxisome proliferator-activated receptor gamma (PPARg) signaling pathway (AID 743094; active = well fitted activation curve with a large enough effect in the signal ratio in the repeat runs, not every such curve was filed as active; inconclusive = weak or mixed curves, or effect the other way; inactive = no such curve, though single readings can be large or run the other way; the % refers to the signal ratio; also: potency is read from the fitted curve at half-maximal effect); conditions: HEK293H PPARg-UAS-bla, beta-lactamase FRET ratio, 17 h; series mostly up to 57 µM
Peroxisome proliferator-activated receptor gamma (Homo sapiens), sequence (P37231 whole entry, looked up): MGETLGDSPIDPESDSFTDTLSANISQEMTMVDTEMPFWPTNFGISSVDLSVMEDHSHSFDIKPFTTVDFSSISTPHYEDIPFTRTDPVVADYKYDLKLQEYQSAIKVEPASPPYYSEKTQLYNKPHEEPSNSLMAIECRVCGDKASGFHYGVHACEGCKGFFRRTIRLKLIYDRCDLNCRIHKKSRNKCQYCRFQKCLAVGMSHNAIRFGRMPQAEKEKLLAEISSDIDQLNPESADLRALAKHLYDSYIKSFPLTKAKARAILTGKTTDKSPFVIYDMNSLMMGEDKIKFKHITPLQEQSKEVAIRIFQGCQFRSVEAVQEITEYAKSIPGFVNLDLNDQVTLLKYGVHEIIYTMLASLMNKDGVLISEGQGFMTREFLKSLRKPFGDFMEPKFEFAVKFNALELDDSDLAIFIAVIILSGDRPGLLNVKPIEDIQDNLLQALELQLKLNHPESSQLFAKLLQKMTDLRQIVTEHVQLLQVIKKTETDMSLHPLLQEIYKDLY
Method in brief: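 Reporter activation was scored by fluorescence of cleaved LiveBLAzer B/G substrate (1 h, room temperature) in PPARg-bla HEK293H cells previously treated 17 h at 37C with DMSO-dissolved compounds.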

[18] = target: Peroxisome proliferator-activated receptor gamma (Homo sapiens) (UniProt P37231); test: qHTS assay to identify small molecule antagonists of the peroxisome proliferator-activated receptor gamma (PPARg) signaling pathway (AID 743191; calls by dose curve; also: nearly all actives have a fitted effect of over 30% in size); conditions: HEK293H PPARg-UAS-bla, beta-lactamase ratio, antagonist, 17 h; series mostly up to 62.6 µM
Method in brief: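 Beta-lactamase reporter under UAS control in HEK293H PPARg-bla cells; compound treatment 17 h at 37C. Read-out: fluorescence intensity after 1 h room-temperature incubation with LiveBLAzer B/G FRET substrate.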

[19] = qHTS assay for small molecule activators of the heat shock response signaling pathway (AID 743210; active = well fitted activation curve with a large enough effect in the signal ratio in the repeat runs, with a control signal flat, not every such curve was filed as active; inconclusive = weak or mixed curves; the % refers to the signal ratio); conditions: HeLa HSE-bla reporter, beta-lactamase ratio, 5 h; series mostly up to 62.6 µM
Method in brief: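 Compound exposure lasted 5 h at 37 C in HeLa cells carrying a heat-shock-element-driven beta-lactamase reporter. Read-out: fluorescence intensity after 2.5 h room-temperature loading with LiveBLAzer B/G FRET substrate.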

Measured: Potency

c1ccc2c(c1)OCC(C1=NCCN1)O2 (stereo not drawn)
inactive: [2] | [3] | [4] | [5] | [6] | [7] | [9] | [10]
active: [1] 7.5 µM | Aromatase (Homo sapiens) 26.6 µM | [8] 13.3 µM | [11] 23.7 µM

CCCCCCCCCCCCCCC(Br)C(=O)O (stereo not drawn)
inactive: [12] | [2] | [13] | [5] | Aromatase (Homo sapiens) | [14] | [6] | [15]
active: [7] 43.6 µM | [10] 24.5 µM

O=[N+]([O-])c1cc(C(F)(F)F)c(Cl)c([N+](=O)[O-])c1Cl
inactive: [6]
active: [1] 0.386 µM | [2] 54.9 µM | [5] 61.1 µM | Aromatase (Homo sapiens) 1.22 µM | [14] 3.06 µM | [15] 54.5 µM | [7] 2.45 µM | [9] 1.72 µM | [10] 2.19 µM | [11] 11 µM

CC(=O)Nc1ccc2c(c1)Cc1ccccc1-2
active: [13] 11 µM | [6] 55.3 µM | [8] 27.7 µM
not listed: [1] | [4] | [9]
inactive: all other assays above

O=C1NCN(c2ccccc2)C12CCN(CC1COc3ccccc3O1)CC2 (stereo not drawn)
not listed: [1] | [7] | [9] | [10] | [11] | [13] | [18]
inactive: all other assays above

CC1CCC(C(C)C)C(OC(=O)c2ccccc2N)C1 (stereo not drawn)
inactive and 47.9 µM (active): [14]
active: [3] 7.56 µM [inconclusive] and 6.82 µM [inconclusive] | [13] 3.35 µM and 2.69 µM | [11] 24.2 µM
inactive and 60.3 µM (active): Aromatase (Homo sapiens)
inactive: [12] | [2] | [4] | [5] | [6] | [15] | [17] | [9]

CCOCn1c(-c2ccc(Cl)cc2)c(C#N)c(Br)c1C(F)(F)F
inactive: [6]
active: [1] 1.37 µM | Aromatase (Homo sapiens) 9.69 µM | [7] 1.95 µM | [11] 19.5 µM

CCCN(CC)CC1COC2(CCC(C(C)(C)C)CC2)O1 (stereo not drawn)
not listed: [1] | [8] | [9] | [17] | [18]
inactive: all other assays above

Clc1ccc(CSC(Cn2ccnc2)c2ccc(Cl)cc2Cl)cc1 (stereo not drawn)
active: Aromatase (Homo sapiens) 2.85 µM | [7] 29.8 µM | [9] 29.8 µM | [10] 29.8 µM | [11] 33.5 µM
inactive: [12] | [2] | [4] | [5] | [14] | [6] | [15] | [17]

O=C(CCCN1CCC2(CC1)C(=O)NCN2c1ccccc1)c1ccc(F)cc1
inactive: [12] | [3] | [17] | [7] | [10] | [19] | [11]
active: [16] 8.49 µM [inconclusive] | Aromatase (Homo sapiens) 29.8 µM | [8] 2.98 µM

[CH3][Hg][Cl]
inactive: [2] | [13] | [6] | [15]
active: [1] 1.22 µM | [5] 34.3 µM | Aromatase (Homo sapiens) 27.2 µM | [14] 24.3 µM | [7] 12.3 µM | [9] 8.61 µM | [11] 12.3 µM

CCCCN(CCCC)C(=S)[S-].CCCCN(CCCC)C(=S)[S-].[Zn+2]
active: [1] 13.3 µM and 9.68 µM | [2] 19 µM and 12.3 µM | [3] 30.1 µM [inconclusive] | [5] 21.1 µM and 38.5 µM | [7] 5.49 µM | [9] 19.3 µM | [11] 6.16 µM
inactive: Aromatase (Homo sapiens) | [14] | [6] | [15] | [10]
inactive and 30.9 µM (active): [17]

Cc1cc(C)cc(OP(=O)(Oc2cc(C)cc(C)c2)Oc2cc(C)cc(C)c2)c1
active: [6] 9.84 µM
not listed: [1] | [8] | [10] | [11] | [17]
inactive: all other assays above

C[C@]12Cc3nonc3C[C@@H]1CC[C@@H]1[C@@H]2CC[C@@]2(C)[C@H]1CC[C@]2(C)O
active: [1] 13.3 µM | [4] 29.8 µM | [8] 8.41 µM
inactive: [2] | [5] | [14] | [6] | [15] | [7] | [10] | [19]

CCCOCC(=Nc1ccc(Cl)cc1C(F)(F)F)n1ccnc1
active: [1] 7.69 µM | Aromatase (Homo sapiens) 0.0153 µM | [14] 12.2 µM | [15] 54.4 µM | [7] 11 µM | [9] 13.7 µM | [10] 12.3 µM | [11] 13.8 µM
inactive: [6]
